This is an account of results in PubChem BioAssay (NCATS).

Results filed as inconclusive are left out. The source made the active and inactive calls. Calls come from the whole dose curve; as a rule, active = well fitted inhibition curve with a large enough effect; inconclusive = small, poorly fitted or top-dose-only effect; inactive = flat fitted curve, though single readings scatter.
% is set by controls: 0 for no effect and ±100 for the full control effect; potency is the fitted concentration of half-maximal effect.

The subject of this test is astro (control astrocytes). Description: Drug repurposing screens with cells derived from glioblastoma tumor samples (AID 1345199). Note: nearly all actives have a fitted effect of over 40% in size. The conditions noted are these: viability, ATP luminescence, 48 h; series mostly up to 45.9 µM; activity, negative = cell killing: at the top concentration. The procedure, abridged:
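Four patient lines of CD133+ GBM neurospheres were screened at several concentrations; hits were retested in those lines plus three slower-growing GBM lines, using 48-hour treatment and ATP-based viability.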
Turning to `CN/C(=C\[N+](=O)[O-])NCCSCc1ccc(CN(C)C)o1`, the “activity, negative = cell killing” value was -12.2% (inactive).
Take `COc1cc2c(cc1OC)-c1cc(=Nc3c(C)cc(C)cc3C)n(C)c(=O)n1CC2`: the Potency is 17.8 µM (active).
As to `Cc1scc2c1N(C(=O)CN1CCN(C)CC1)c1ccccc1NC2=O`, the “activity, negative = cell killing” value is -5.89% (inactive).
For `OCCN1CCN(CC/C=C2/c3ccccc3Sc3ccc(C(F)(F)F)cc32)CC1`, the Potency was 31.6 µM (active).
As for `CN(C)C(=O)Oc1cccc([N+](C)(C)C)c1`, the “activity, negative = cell killing” value was -10.3% (inactive).
Same read-out and setting: then `CC[N+](C)(C)c1cccc(O)c1`, with -10.3% [at 21.2 µM] (inactive); and `CCOC(=O)C1=C(C)NC(C)=C(C(=O)OC)C1c1cccc(Cl)c1Cl` (stereo not given), with -20.9% (inactive); and `C[C@]12CCC(=O)C=C1CC[C@@H]1[C@@H]2C(=O)C[C@@]2(C)[C@H]1CC[C@]2(O)C(=O)CO`, with -10.1% (inactive).
Still for that read-out and setting: to `FC(F)(F)c1ccccc1-n1ccnc1` belongs -12.6% (inactive); to `CCN(CC)CCNC(=O)c1cc(S(C)(=O)=O)ccc1OC`, -11.9% [at 21.2 µM] (inactive).
As for `CN(C)CC[C@@H](c1ccc(Br)cc1)c1ccccn1`, the “activity, negative = cell killing” value was -21.4% (inactive).
Same read-out and setting: to `CN(C)CC/C=C1\c2ccccc2COc2ccccc21` belongs -29.4% (inactive).
With `NS(=O)(=O)c1cc2c(cc1Cl)NC(C1CC3C=CC1C3)NS2(=O)=O` (stereo not given), the “activity, negative = cell killing” value was -7.59% (inactive).
Still for that read-out and setting: then `N[C@@H](COP(=O)(O)O)C(=O)O`, with -8.6% (inactive).
Still for that read-out and setting: then `CCN1CCC[C@H]1CNC(=O)c1c(O)c(Cl)cc(Cl)c1OC`, with -14.6% (inactive); and `COc1ccc(CCN(C)CCCC(C#N)(c2cc(OC)c(OC)c(OC)c2)C(C)C)cc1OC` (stereo not given), with -14.2% (inactive); and `C[C@@H](O)[C@H]1C(=O)N2C(C(=O)O)=C(SCCN=CN)C[C@H]12`, with -2.86% [at 21.2 µM] (inactive).
For `CCn1nc(C(=O)O)c(=O)c2cc3c(cc21)OCO3`, the “activity, negative = cell killing” value was -16.1% [at 21.2 µM] (inactive).
With `CN(C(=O)CCCOc1ccc2[nH]c(=O)ccc2c1)C1CCCCC1`, the “activity, negative = cell killing” value was -29.5% (inactive).
The same measure, in the same setting: then `CC(C)(C)NCC(O)c1cc(O)cc(O)c1` (stereo not given), with -22.8% (inactive); and `Cc1nc2c([nH]1)c(=O)n(C)c(=O)n2Cc1ccco1`, with -9.2% (inactive); and `CCCOc1ccccc1-c1nc2n[nH]nc2c(=O)[nH]1`, with -11.2% (inactive).
The same measure, in the same setting: then `CCCN1C[C@H](CSC)C[C@@H]2c3cccc4[nH]cc(c34)C[C@H]21`, with -21.2% (inactive); and `C[C@]12CCC(=O)C=C1CC[C@@H]1[C@@H]2CC[C@@]2(C)[C@H]1CC[C@]2(O)C(=O)CO`, with -14% (inactive).
As to `Brc1c(NC2=NCCN2)ccc2nccnc12`, the “activity, negative = cell killing” value is -15.1% (inactive).
Same read-out and setting: then `C=CCc1ccccc1OCC(O)CNC(C)C` (stereo not given), with -24.4% (inactive); and `CC(=O)OCC1=C(C(=O)O)N2C(=O)[C@@H](NC(=O)Cc3cccs3)[C@H]2SC1`, with -1.37% (inactive).
Still for that read-out and setting: then `C[N+](C)(C)CCCCCCCCCC[N+](C)(C)C`, with -11.3% (inactive).
With `CCN(CC)CCOCCOC(=O)C1(c2ccccc2)CCCC1`, the Potency was 35.5 µM (active).
Regarding `CCCN(CCC)C(=O)C(CCC(=O)O)NC(=O)c1ccccc1` (stereo not given), the “activity, negative = cell killing” value was -8.3% (inactive).
